Here are results for twelve compounds from PubChem BioAssay (NCATS).

Where “and” joins values, the source holds several entries; their conditions need not be identical. Equal entries are not always repeated. Records with an inconclusive call do not appear. Calls of active or inactive are those of the source. The call rests on the fitted dose curve; in most records, active means well fitted curve in the direction sought with a large enough effect; inconclusive means small, poorly fitted or top-dose-only effect, or another doubt; inactive means no such curve, though single readings can be large; an effect the other way counts as inactive or inconclusive.

Assay [1] addresses N-terminal Xaa-Pro-Lys N-methyltransferase 1 (Homo sapiens) (UniProt Q9BV86). Description: qHTS Assay for Inhibitors of N-terminal methyltransferase 1 (NTMT1): LOPAC validation of the NTMT1 SAHH-coupled ThioGlo3 Assay (AID 1347143).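 Further: SAH from peptide methylation measured as thiol fluorescence via SAHH coupling and ThioGlo3; nearly all actives have a fitted effect of over 70% in size.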 Further: potency means the concentration at half of the fitted maximal effect. The gist of the method: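 Inhibition of NTMT1 methylation of peptide SPKRIA is followed by converting SAH with SAHH and labelling the released thiol with ThioGlo3. Plates are read at 340/450nm before and 30 min after reagent addition, both at room temperature.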

The next assay deals with Furin (Homo sapiens) (UniProt P09958). Description: Furin counterscreen qHTS for Zika virus inhibitors (AID 1347149). Further: nearly all actives have a fitted effect of over 70% in size. Further: potency means the concentration at half of the fitted maximal effect. The gist of the method:
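Fluorogenic cleavage of BOC-RVRR-AMC (2 microM final, Km ~15 µM) was monitored (ex 340, em 450 nm) at 37C after 15 min RT preincubation of 5 nM furin with compounds in HEPES pH 7.0 buffer with CaCl2 and Triton X-100. Percent inhibition was fitted to a 4-parameter Hill curve.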
In general terms: The purpose of a counterscreen is to sort out artefacts and off-target activity.

Assay [2] concerns Zika virus NS2B-NS3 protease (unlinked). Description: Optimization of GU AMC qHTS for Zika virus inhibitors: Unlinked NS2B-NS3 protease assay (AID 1347151). Further: nearly all actives have a fitted effect of over 80% in size. Further: potency means the concentration at half of the fitted maximal effect. The gist of the method: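 Fluorescence read-out (340 nm ex / 450 nm em) of AMC peptide cleavage, taken immediately and after 15 min at room temperature (~20% conversion). Enzyme was the unlinked NS2B–NS3 complex at 25 nM in Tris pH 8.0 buffer.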
On the technique in general: qHTS replaces the single test concentration by a dilution series.

Assay [3] deals with Zika virus NS2B-NS3 protease (linked construct). Description: Confirmatory screen NINDS AMC qHTS for Zika virus inhibitors (AID 1347152). Further: nearly all actives have a fitted effect of over 70% in size. Further: potency means the concentration at half of the fitted maximal effect. The gist of the method: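 Linked NS2B-NS3 1 nM, Tris pH 8.0/0.01% Tween 20; cpd 15 min RT dark; + Nle-KRR-AMC 10 µM (Km 18.3 µM); read 0 and 15 min, 340/450 nm; %inh vs controls, 4-param Hill.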
In assay [4] the test system is Zika virus NS2B-NS3 protease (unlinked complex). Description: Confirmatory screen GU AMC qHTS for Zika virus inhibitors (AID 1347153). Further: nearly all actives have a fitted effect of over 70% in size. The gist of the method:
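Fluorescence change (ex 340/em 450 nm) over 15 min, ~20% substrate conversion, normalized to no-inhibitor and no-enzyme controls, then Hill-fitted. Unlinked protease at 25 nM; AMC peptide 10 µM.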

Assay [5] deals with Zika virus NS2B-NS3 protease. The assay can be described thus: Primary screen GU AMC qHTS for Zika virus inhibitors (AID 1347154). Further: nearly all actives have a fitted effect of over 70% in size. Further: potency means the concentration at half of the fitted maximal effect. The gist of the method:
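Fluorogenic AMC-substrate cleavage by noncovalent NS2B-NS3 protease complex (25 nM, pH 8.0 Tris buffer with Tween 20) followed for 15 minutes at room temperature (~20% conversion). Percent inhibition from ex340/em450 signal change, fitted by 4-parameter Hill equation.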

Assay [6] in a line: Confirmatory screen NINDS Rhodamine qHTS for Zika virus inhibitors (AID 1347161).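 Further: purified Zika NS2B-NS3 protease with linked NS2B cofactor domain and Rhodamine110 peptide substrate; series mostly up to about 110 µM; nearly all actives have a fitted effect of over 60% in size.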 The gist of the method: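 Aprotinin served as in-plate control. Conditions: 25 nM linked NS2B-NS3, pH 8.0 Tris buffer, titrated compounds, 15 min preincubation and 15 min reaction with 1.5 microM Rhod110 substrate at room temperature.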
Assay [7] can be described thus: qHTS of pediatric cancer cell lines to identify multiple opportunities for drug repurposing: Confirmatory screen for U-2 OS cells (AID 1347122). Further: nearly all actives have a fitted effect of over 65% in size. Further: potency means the concentration at half of the fitted maximal effect. The gist of the method:
(§1)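 Cells (500-1,000/well) rested 5 h, then received compounds for 48 h; metabolically active cells were measured by CellTiter-Glo luminescence. Final concentrations spanned up to 46 µM (MIPE, 11-point) or 0.59 nM-46 µM (NPC, 8-point) in primary screens, 11-point in follow-ups.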

Assay [8] can be described thus: qHTS of pediatric cancer cell lines to identify multiple opportunities for drug repurposing: Confirmatory screen for Rh41 cells (AID 1347123).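 Further: 48 h compound exposure; nearly all actives have a fitted effect of over 60% in size.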 Further: potency means the concentration at half of the fitted maximal effect. The gist of the method: as §1
A short description of assay [9]: qHTS of pediatric cancer cell lines to identify multiple opportunities for drug repurposing: Confirmatory screen for Rh18 cells (AID 1347125). Further: nearly all actives have a fitted effect of over 55% in size. Further: potency means the concentration at half of the fitted maximal effect. The gist of the method:
as §1

Assay [10] in a line: qHTS of pediatric cancer cell lines to identify multiple opportunities for drug repurposing: Confirmatory screen for Rh30 cells (AID 1347126). Further: potency means the concentration at half of the fitted maximal effect; nearly all actives have a fitted effect of over 55% in size. The gist of the method:
as §1

Assay [11] is described as follows: qHTS of pediatric cancer cell lines to identify multiple opportunities for drug repurposing: Confirmatory screen for control Hh wild type fibroblast cells (AID 1347121). Further: nearly all actives have a fitted effect of over 70% in size. Further: potency means the concentration at half of the fitted maximal effect. The gist of the method:
as §1

The nature of assay [12]: qHTS of pediatric cancer cell lines to identify multiple opportunities for drug repurposing: Confirmatory screen for RD cells (AID 1347124).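 Further: cells exposed to compound for 48 h before viability readout; nearly all actives have a fitted effect of over 65% in size.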 Further: potency means the concentration at half of the fitted maximal effect. The gist of the method: as §1
The nature of assay [13]: qHTS of pediatric cancer cell lines to identify multiple opportunities for drug repurposing: Confirmatory screen for SK-N-SH cells (AID 1347129).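 Further: cells exposed to compound for 48 h before viability read; nearly all actives have a fitted effect of over 60% in size.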 Further: potency means the concentration at half of the fitted maximal effect. The gist of the method:
as §1

Assay [14] is described as follows: qHTS of pediatric cancer cell lines to identify multiple opportunities for drug repurposing: Confirmatory screen for OHS-50 cells (AID 1347128).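 Further: potency means the concentration at half of the fitted maximal effect; compound exposure lasted 48 h at 37 degrees C; nearly all actives have a fitted effect of over 55% in size.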 The gist of the method: as §1
In assay [15] the test system is Zika virus NS2B-NS3 protease (linked). Description: 384 well plate NINDS AMC confirmatory qHTS for Zika virus inhibitors (AID 1347163). Further: potency means the concentration at half of the fitted maximal effect; nearly all actives have a fitted effect of over 50% in size. The gist of the method: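 Linked protease 5/30/60 nM final; cpds up to 1 mM final, ~15 min preinc. Substrate Ac-VKTGKR-AMC 30 microM final. RT, dark, 25 min; FI ex 355/em 460; normalized to no-enzyme/no-inhibitor ctrls.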
Assay [16] relates to Zika virus NS2B-NS3 protease (linked construct). Description: Primary screen NINDS Rhodamine qHTS for Zika virus inhibitors (AID 1347160). Further: nearly all actives have a fitted effect of over 55% in size. The following applies: outcome: dose series up to 57.1 µM unless noted. The gist of the method: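 Kinetic fluorescence (Ex 480 nm, Em 540 nm) over 15 min with 1.5 microM Rhodamine110 peptide and 25 nM linked protease.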

Sequence of Furin (Homo sapiens) (P09958 whole entry, looked up): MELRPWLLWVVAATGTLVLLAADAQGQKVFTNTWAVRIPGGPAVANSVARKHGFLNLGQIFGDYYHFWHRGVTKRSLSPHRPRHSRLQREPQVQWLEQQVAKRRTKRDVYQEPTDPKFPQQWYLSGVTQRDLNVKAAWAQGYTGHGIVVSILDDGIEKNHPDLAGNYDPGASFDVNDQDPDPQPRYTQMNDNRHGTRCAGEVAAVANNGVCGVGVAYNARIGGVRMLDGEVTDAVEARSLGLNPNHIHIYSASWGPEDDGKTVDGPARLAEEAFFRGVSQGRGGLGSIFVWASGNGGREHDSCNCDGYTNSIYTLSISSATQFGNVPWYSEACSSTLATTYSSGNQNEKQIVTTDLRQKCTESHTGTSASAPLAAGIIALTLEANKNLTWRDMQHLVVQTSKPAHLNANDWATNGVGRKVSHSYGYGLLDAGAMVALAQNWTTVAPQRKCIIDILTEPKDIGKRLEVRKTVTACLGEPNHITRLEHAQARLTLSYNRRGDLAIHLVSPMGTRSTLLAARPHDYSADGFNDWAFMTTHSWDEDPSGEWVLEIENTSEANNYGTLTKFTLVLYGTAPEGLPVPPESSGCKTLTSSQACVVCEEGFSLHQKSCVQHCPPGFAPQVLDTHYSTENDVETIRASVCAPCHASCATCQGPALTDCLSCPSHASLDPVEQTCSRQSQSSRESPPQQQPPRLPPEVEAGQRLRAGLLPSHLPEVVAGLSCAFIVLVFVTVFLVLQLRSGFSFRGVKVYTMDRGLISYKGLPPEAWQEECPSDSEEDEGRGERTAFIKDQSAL
Sequence of N-terminal Xaa-Pro-Lys N-methyltransferase 1 (Homo sapiens) (Q9BV86 whole entry, looked up): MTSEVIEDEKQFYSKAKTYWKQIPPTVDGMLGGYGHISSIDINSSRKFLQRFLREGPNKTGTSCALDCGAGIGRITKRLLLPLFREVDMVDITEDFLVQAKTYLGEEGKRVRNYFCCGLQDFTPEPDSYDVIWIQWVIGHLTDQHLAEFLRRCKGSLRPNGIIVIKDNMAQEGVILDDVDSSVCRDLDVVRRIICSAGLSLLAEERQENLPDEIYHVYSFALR

Regarding `CC1COc2c(N3CCN(C)CC3)c(F)cc3c(=O)c(C(=O)O)cn1c23` (stereo unspecified), the Potency is 56.2 µM (active) in assay [1]; 24.1 µM (active) and 27.1 µM (active) in the assay with Furin (Homo sapiens); 15 µM (active) in assay [2]; 24.1 µM (active) and 27.1 µM (active) in [3]; 27.1 µM (active) in assay [4]; 28.7 µM (active) and 24.1 µM (active) in assay [5]. In addition, the Potency entry in assay [6] was “inactive”.

Turning to `CC(COc1ccccc1)N(CCCl)Cc1ccccc1` (stereo unspecified), the Potency entry in [7] and in [5] was “inactive” each time. Also, the Potency in assay [8] was 13.1 µM (active); in assay [9], 18.5 µM (active); in [10], 16.5 µM (active).

For `CC(C)(C)C(=O)Oc1ccc(S(=O)(=O)Nc2ccccc2C(=O)NCC(=O)O)cc1`, the Potency result (in assay [1]; with Furin (Homo sapiens); in assay [3]; in [4]; in [5]; in [6]) was “inactive” throughout.

In the case of `CC(C)NCC(O)c1ccc(O)c(O)c1` (stereo unspecified), the Potency entry in assay [11], in assay [12], in assay [13], in [2] and in [5] was “inactive” each time. For the same compound, the Potency in assay [7] is 7.37 µM (active).

In the case of `CN1CCN(CCCN2c3ccccc3Sc3ccc(Cl)cc32)CC1`, the Potency result in [11], in assay [2] and in assay [5] was “inactive” each time. Moreover, the Potency in assay [7] is 5.85 µM (active); in assay [8], 11.7 µM (active); in [12], 18.5 µM (active); in assay [10], 18.5 µM (active); in assay [13], 20.9 µM (active); in [1], 44.7 µM (active).

In the case of `CCCCc1oc2ccccc2c1C(=O)c1cc(I)c(OCCN(CC)CC)c(I)c1`, the Potency in assay [11] was 70.8 µM (active); in [7], 28.2 µM (active); in assay [8], 17.8 µM (active); in [9] it was 50.1 µM (active); in [10] it was 56.2 µM (active); in assay [14], 44.7 µM (active). Besides, the Potency in assay [13] is 56.2 µM (active). Also, the Potency entry in assay [5] was “inactive”.

For `O=C(Nc1ccc([N+](=O)[O-])cc1Cl)c1cc(Cl)ccc1O`, the Potency is 3.62 µM (active) in [11]; 4.56 µM (active) in [7]; 1.15 µM (active) in assay [8]; 4.56 µM (active) in assay [12]; 3.62 µM (active) in assay [9]; 2.29 µM (active) in assay [10]. Also, the Potency is 1.62 µM (active) in assay [14], 3.23 µM (active) in [13] and 20 µM (active) in [15]. Besides, the Potency entry (with Furin (Homo sapiens); in [2]; in assay [5]) was “inactive” in each case.

In the case of `COc1cc2nc(N(C)CCCNC(=O)C3CCCO3)nc(N)c2cc1OC` (stereo unspecified), the Potency was 39.8 µM (active) in assay [1]; 26.7 µM (active) in [2]; 8.09 µM (active) and 21.5 µM (active) in assay [5].

On to `OCCN(CCO)c1nc(N2CCCCC2)c2nc(N(CCO)CCO)nc(N3CCCCC3)c2n1`, for which the results for the Potency in assay [1] and in assay [2] were 79.4 µM (active) and 26.7 µM (active), respectively.

Turning to `Cc1ccccc1N1C(=O)c2cc(S(N)(=O)=O)c(Cl)cc2NC1C` (stereo unspecified), the values for the Potency (in assay [1]; in the assay with Furin (Homo sapiens)) were 79.4 µM (active) and 27 µM (active), respectively. For the same compound, the Potency entry in assay [6] was “inactive”.

In the case of `Clc1ccc2nsnc2c1NC1=NCCN1`, the Potency result in assay [11], in [7], in [8], in assay [9], in assay [13] and in [2] was “inactive” in each case. Also, the Potency entry in [5] was “inactive”. Also, in [10], the Potency is 7.37 µM (active).

Turning to `CS(=O)(=O)CCNCc1ccc(-c2ccc3ncnc(Nc4ccc(OCc5cccc(F)c5)c(Cl)c4)c3c2)o1`, the Potency in [7] is 20.8 µM (active); in [8] it was 8.27 µM (active); in [9], 14.7 µM (active); in [10] it was 14.7 µM (active); in [13], 23.5 µM (active). Further, in assay [12], the Potency result is “inactive”. In addition, the compound was called inactive in assay [16].
